The results in this text go back to the supplement of paper PMC9492666.

The test system of test [1] is HCC1937. As to the kind of experiment: relative cell viability, compound alone, vs DMSO (fraction of DMSO control); higher = less growth inhibition. The note with it: 72 h.
The subject of test [2] is MDA-MB-231. Described as above. The conditions noted are these: 72 h.

Counter-ions that a name gives are not always drawn.
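Also: viability read out with the CCK-8 kit in 96-well plates, screening a set of 303 compounds acting on lipid metabolism targets.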

For `O=C(O)c1c[nH]c2cc(Cl)c(-c3ccc(C4(O)CCC4)cc3)cc12`, the relative cell viability stood at 0.958 in test [1] and 0.914 in test [2].
Consider `COC(=O)/C=C/c1cccc(N(Cc2ccc(-c3ccc(N(C)C)cc3)cc2)C(=O)C2CCCCC2)c1` [Fexaramine], for which the relative cell viability came to 0.805 in test [1] and 0.924 in test [2].
For `CCCC[S+]([O-])c1sc2nc(-c3cccs3)cc(-c3ccccc3)c2c1N` (stereo not drawn), in that order: 0.85 and 0.806.
The matching figures for `CC(C)(CCCCCC(O)CCCCCC(C)(C)C(=O)O)C(=O)O`: 0.598 and 0.886.
For `O=C(O)/C=C/c1ccc(O)c(O)c1` [Caffeic Acid], in that order: 0.72 and 0.874.
For the compound `C=C(C)[C@@H]1CC[C@]2(C)CC[C@]3(C)[C@H](CC[C@@H]4[C@@]5(C)CCC(=O)C(C)(C)[C@@H]5CC[C@]43C)[C@@H]12`, the relative cell viability in test [1] came out at 1.04; in test [2], 1.08.
For `CNC(=O)c1cccc(NC(=O)N2CCC(Oc3ccccc3Cl)CC2)c1`, in that order: 0.991 and 0.974.
Take `COC(=O)N(CC(=O)O)Cc1cccc(OCc2nc(-c3ccc(Cl)cc3)oc2C)c1`: the relative cell viability in test [1] came to 1.08; in test [2] it was 0.834.
The matching figures for `COc1ccc(C2(CNC(=O)c3ccc(NC(=O)c4ccco4)cc3)CCOCC2)cc1`: 0.84 and 0.873.
For the compound `COc1ccc(-c2cc(=O)c3c(O)c(OC)c(O)cc3o2)cc1OC` [Eupatilin], the relative cell viability in test [1] came out at 0.622; in test [2], 0.739.
The matching figures for `CC(C)OC(=O)C(C)(C)Oc1ccc(C(=O)c2ccc(Cl)cc2)cc1` [Fenofibrate]: 1.16 and 0.955.
For `C[C@H](CCOc1cccc(CC(=O)O)c1)N(Cc1cccc(C(F)(F)F)c1Cl)CC(c1ccccc1)c1ccccc1`, in that order: 0.632 and 0.841.
The matching figures for `COc1ccc(C(=O)/C=C/c2ccccc2)cc1` [4'-Methoxychalcone]: 0.73 and 0.889.
With `N[C@@H](Cc1c[nH]cn1)C(=O)O` [histidine], the relative cell viability in test [1] was determined as 1.05; in test [2], 1.03.
Regarding `CCN(CC)C(=O)N1CCN(C)CC1` [Diethylcarbamazine citrate], the relative cell viability in test [1] came to 0.699; in test [2], 0.856.
For `C[C@@H]1OCC2(CCN(c3cnc(Sc4ccnc(N)c4Cl)c(N)n3)CC2)[C@@H]1N`, in that order: 0.896 and 0.996.
Turning to `CC(C)C1=CC2=CC[C@@H]3[C@](C)(CCC[C@@]3(C)C(=O)O)[C@H]2CC1` [Abietic Acid], the relative cell viability in test [1] is 1.02; in test [2], 1.07.
The matching figures for `CN1CCN(C(=O)C2C(C(=O)O)[C@H]3CC[C@@H]2O3)CC1` (stereo partly drawn): 0.568 and 0.616.
For the compound `O=c1c(-c2ccc(O)cc2)coc2cc(O)ccc12` [Daidzein], the figures for the relative cell viability in test [1] and in test [2] were 1.13 and 0.863, respectively.
For the compound `CCCCCCCCCCCC1=C(O)C(=O)C=C(O)C1=O` [Embelin], the relative cell viability worked out at 1.08 in test [1] and 0.983 in test [2].
As for `Nc1ncnc2c1ncn2C1OC(COP(=O)(O)O)C(O)C1O` (stereo not drawn) [Adenosine 5'-monophosphate monohydrate], the results for the relative cell viability in test [1] and in test [2] were 1.09 and 1.03, respectively.
For the compound `CCOC(=O)C(C)(C)Oc1ccc(Cl)cc1` [Clofibrate], the relative cell viability in test [1] was 1.15; in test [2], 0.9.
On to `CC(=O)O[C@H](CC=C(C)C)C1=CC(=O)c2c(O)ccc(O)c2C1=O` [Acetyl shikonin], for which the relative cell viability in test [1] stood at 1.08; in test [2], 1.06.
The matching figures for `O=C(OC(C(F)(F)F)C(F)(F)F)N1CCN(Cc2ccc(C(F)(F)F)cc2N2CCCC2)CC1`: 0.999 and 1.01.
